Where “and” joins values, the source holds several entries; their conditions need not be identical. Equal entries are not always repeated. Results filed as inconclusive are left out. A call without a number means that no potency is given here. A structure can be active in one record and inactive in another. Calls of active or inactive are those of the source. Unless noted, calls follow the shape of the dose curve; as a rule, active = well fitted curve in the direction sought with a large enough effect in the repeat runs; inconclusive = weak or mixed curves; inactive = no such curve, though single readings can be large; an effect the other way counts as inactive or inconclusive.
How the values were obtained:
[1] = qHTS assay to identify small molecule agonists of H2AX (AID 1224845; active = well fitted activation curve with a large enough effect in the signal ratio in the repeat runs, not every such curve was filed as active; the % refers to the signal ratio)
In short: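 Wild-type CHO-K1 cells, plated overnight, exposed 3hr at 37C to 15 concentrations (0.76% DMSO final). Lysed, then HTRF anti-pH2AX (S139) cryptate and anti-H2AX-d2 antibodies, 24 hr room temperature; 665/620 nm emission read.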

[2] = qHTS assay to identify small molecule agonists of the hypoxia (HIF-1) signaling pathway (AID 1224846; active = well fitted activation curve with a large enough effect in the signal ratio in the repeat runs, not every such curve was filed as active; the % refers to the signal ratio)
In short: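 HRE-bla ME-180 beta-lactamase reporter cells in medium with 0.5% dialyzed FBS, pre-incubated 5 h then exposed to compounds 17 h at 37C, 5% CO2; reporter induction read with CCF4-AM FRET substrate.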

[3] = qHTS assay to identify small molecule agonists of H2AX - cell viability counter screen (AID 1224847; calls by dose curve; also: nearly all actives have a fitted effect of over 30% in size; also: potency is read from the fitted curve at half-maximal effect)
In short: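 Wild-type CHO-K1 cells (10% FBS medium) were plated overnight at 37C, exposed to compounds at 15 concentrations for 3 hr at 37C (0.76% DMSO final), and viability was read as CellTiter-Glo luminescence after 30 min at room temperature.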

[4] = qHTS assay to identify small molecule antagonists of the estrogen related receptor (ERR) signaling pathway from Tox21 library (AID 1224848); also: nearly all actives have a fitted effect of over 50% in size; also: potency is read from the fitted curve at half-maximal effect
In short: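 Luminescent reporter read-out (ONE-Glo) from NTP's ERR cell line after 18 h treatment at 37 C with DMSO-dissolved Tox21 compounds; cells pre-plated 6 h beforehand at 2,000 per well.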

[5] = qHTS assay to identify small molecule agonists of the estrogen related receptor (ERR) signaling pathway from Tox21 library (AID 1224849; calls by dose curve; also: nearly all actives have a fitted effect of over 15% in size); settings: ERR reporter cell line, ONE-Glo luciferase, 18 h
In short: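 ERR reporter cells (NTP line) pre-incubated 6 hours at 37 C, then exposed to compounds for 18 hours at 37 C. ONE-Glo luciferase luminescence was read after 30 minutes at room temperature.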

[6] = qHTS RealTime-Glo MT Cell Viability Assay in HepG2 cells - 24 hour (AID 1224867); also: nearly all actives have a fitted effect of over 50% in size
In short: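 HepG2 suspension premixed with RealTime-Glo reagents is plated at 600 cells per well and left 5 h at 37 C/5% CO2. Compounds in DMSO then go in, and bioluminescence reflecting viable cell number is recorded over 40 h.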

[7] = A CellTox Green Cytotoxicity Assay to monitor cytotoxicity in HEK293 cells - 0 hour (AID 1224869); also: nearly all actives have a fitted effect of over 50% in size
In short: (§1)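 HEK293 cells, 600/well, were preincubated 5 hours and then exposed to compounds at 37 C for up to 40 hours. A cell-impermeant cyanine dye staining dead-cell DNA was read by fluorescence at 0, 8, 16, 24, 32 and 40 h time points.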

[8] = qHTS RealTime-Glo MT Cell Viability Assay in HepG2 cells - 40 hour (AID 1224870); also: nearly all actives have a fitted effect of over 50% in size; also: potency is read from the fitted curve at half-maximal effect
In short: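 HepG2 cells (600/well) mixed with RealTime-Glo MT reagent, settled 5 h at 37 C/5% CO2 before compound addition. Nonlytic NanoLuc luminescence from viable-cell prosubstrate reduction read repeatedly during 40 h treatment at 37 C.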

[9] = A CellTox Green Cytotoxicity Assay to monitor cytotoxicity in HEK293 cells - 40 hour (AID 1224871); also: nearly all actives have a fitted effect of over 45% in size; also: potency is read from the fitted curve at half-maximal effect
In short: as §1

[10] = qHTS RealTime-Glo MT Cell Viability Assay in HEK293 cells - 32 hour (AID 1224868); also: nearly all actives have a fitted effect of over 50% in size; also: potency is read from the fitted curve at half-maximal effect
In short: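 Reads taken at 0, 8, 16, 24, 32 and 40 h from the same wells. HEK293 cells (600/well) carried RealTime-Glo reagents from seeding, with compound added after a 5 h settle at 37 C.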

Structure (SMILES)	Potency [1]	Potency [2]	Potency [3]	Potency [4]	activity change, positive = activation ([5]; at 92.4 µM (top of the series))	Potency [6]	Potency [7]	Potency [8]	Potency [9]	Potency [10]	activity change, positive = activation ([5]; at 42.5 µM (top of the series))
CC1COC(=O)O1 (configuration not stated)	inactive	inactive	inactive	inactive	4.88% (inactive) and 5.46% (inactive)	inactive	inactive	inactive	inactive	–	–
CC(=O)CC(=O)Nc1ccc2[nH]c(=O)[nH]c2c1	inactive	inactive	inactive	inactive	4.73% (inactive)	inactive	inactive	inactive	inactive	inactive	–
CCC(C)(Oc1ccc(C2(c3ccc(OC(C)(CC)C(=O)O)cc3)CCCCC2)cc1)C(=O)O (configuration not stated)	inactive	inactive	inactive	inactive	–	inactive	inactive	inactive	inactive	–	9.22% (inactive)
CC(C)CCOC(=O)c1ccc(N(C)C)cc1	inactive	inactive	inactive	inactive	–	inactive	inactive	inactive	inactive	inactive	81.2% (active)
Cc1cccc([N+](=O)[O-])c1C(=O)O	inactive	inactive	inactive	inactive	4.9% (inactive)	inactive	inactive	inactive	inactive	inactive	–
CCOC(=O)C(C)C(C)=O (configuration not stated)	inactive	inactive	inactive	inactive	5% (inactive)	inactive	inactive	inactive	inactive	inactive	–
C#CC(C)(CC)OC(=O)c1ccccc1C(=O)O (configuration not stated)	inactive	inactive	inactive	inactive	–	inactive	inactive	inactive	inactive	inactive	0.513% (inactive)
O=Cc1ccc(Cl)cc1	inactive	inactive	inactive	inactive	-1.47% (inactive)	inactive	inactive	inactive	inactive	inactive	–
O=C(O)CCc1ccccc1	inactive	inactive	inactive	inactive	0.886% (inactive)	inactive	inactive	inactive	inactive	–	–
CCCCOCCOC(=O)c1ccccc1C(=O)OCCOCCCC	inactive	inactive	inactive	26.7 µM (active) and 30.6 µM (active)	-34.9% (inactive) and -38.2% (inactive)	inactive	inactive	inactive	inactive	inactive	–
CCN(CC)C(=O)Nc1ccc(OCC(O)CNC(C)(C)C)c(C(C)=O)c1 (configuration not stated)	inactive	inactive	inactive	inactive	–	inactive	inactive	inactive	inactive	–	-6.6% (inactive)
O=S(=O)(O)c1ccc2nc(-c3ccccc3)[nH]c2c1	inactive	inactive	30.3 µM (active) and 22 µM (active)	inactive	-3.59% (inactive)	inactive	inactive	inactive	inactive	inactive	2.03% (inactive)
O=C(O)c1cc(Cl)cc(Cl)c1	inactive	inactive	inactive	inactive	-3.61% (inactive)	inactive	inactive	inactive	inactive	–	–
CC(=O)CC(C)=O	inactive	inactive	inactive	inactive	3.5% (inactive)	inactive	inactive	inactive	inactive	inactive	–
CCN1CCCC1CNC(=O)c1cc(S(=O)(=O)CC)c(N)cc1OC (configuration not stated)	inactive	inactive	inactive	inactive	–	inactive	inactive	inactive	inactive	inactive	2.19% (inactive)
c1cnc2cc3c(cc2n1)C1CNCC3C1	inactive	inactive	inactive	inactive	–	inactive	inactive	inactive	inactive	–	1.11% (inactive)
CCCC(=O)c1ccccc1	inactive	inactive	inactive	inactive	1.85% (inactive)	inactive	inactive	inactive	inactive	inactive	–
CC(=O)Nc1ccc(C(=O)CCl)cc1	inactive	inactive	inactive	–	–	inactive	inactive	inactive and 24.5 µM (active)	inactive and 15.5 µM (active)	inactive and 24.5 µM (active)	–
CCOc1ccccc1C(N)=O	inactive	inactive	inactive	–	–	inactive	inactive	inactive	inactive	–	–
O=C(O)c1cn(-c2ccc(F)cc2)c2cc(N3CCNCC3)c(F)cc2c1=O	inactive	inactive	inactive	–	–	inactive	inactive	inactive	inactive	inactive	–
COc1ccc(COC(C)=O)cc1	inactive	inactive	inactive	inactive	0.212% (inactive) and 1.93% (inactive)	inactive	inactive	inactive	inactive	–	–
